Among all 48,000 compounds or so, about 13,000 (27%) showed an effect of 50% or more. This is one part of the list.
Test system: Wolbachia pipientis
Assay: Anti-Wolbachia Cell-Based Screen
Assay type: functional
Parameters: scale not given: in the data most compounds retested in dose-response had high values
Conditions: 5 µM

In order of falling “Percent Effect” value:
1. CN(C)C(=O)c1c[nH]nc1C1CCN(S(=O)(=O)c2ccc(Cl)cc2)CC1  131.9%
2. Cc1ccc(S(=O)(=O)N2CCCC(c3n[nH]cc3C(=O)N(C)C)C2)cc1 (configuration not stated)  125.7%
3. Cc1ccc(S(=O)(=O)N2CCC(c3n[nH]cc3C(=O)N(C)C)CC2)cc1  124.5%
4. CN(C)C(=O)c1c[nH]nc1C1CCN(S(=O)(=O)c2ccccc2)CC1  115.3%
5. COc1cccc(CN2CCC(Cc3cnc(CN(C)C)cn3)CC2)c1  111.9%
6. COc1ccccc1CN1CCC(Cc2cnc(CN(C)C)cn2)CC1  110%
7. Cc1ocnc1C(=O)N1CCN(CCOc2ccccc2)CC1  109.9%
8. Cc1cc(C(=O)N2CCC3(CC2)C(=O)N(C)CCN3CC2CC2)c(C)o1.O=C(O)C(F)(F)F  105.3%
9. Cc1cc(C(=O)N2CCC3(CC2)C(=O)N(C)CCN3CC(C)C)c(C)o1.O=C(O)C(F)(F)F  105.2%
10. O=C(c1ncoc1C1CC1)N1CCCN(CCCc2ccccc2)CC1  104.8%
11. CN(C)C(=O)c1c[nH]nc1C1CCN(S(=O)(=O)c2cccc(Cl)c2)CC1  103%
12. Cc1ccsc1C(=O)N1CCC2(CC1)C(=O)N(C)CCN2CC1CC1.O=C(O)C(F)(F)F  98.73%
13. O=C(c1ncoc1C1CC1)N1CCN(CCOc2ccccc2)CC1  94.73%
14. CN(C)Cc1cnc(CC2CCN(CCc3ccccc3)CC2)cn1  90.66%
15. COc1ccc(NC(=O)NCC(O)c2ccccc2F)c(OC)c1 (configuration not stated)  84.27%
16. COc1ccc(OC)c(C(O)CNC(=O)Nc2ccc(F)cc2F)c1 (configuration not stated)  81.01%
17. Cc1cc(CNc2ccc(C(=O)N3CCc4ccccc43)cn2)on1  23.63%
18. COc1ccc(OC)c(NC(=O)NCC(O)c2ccc(F)c(F)c2)c1 (configuration not stated)  19.22%
19. O=C(c1n[nH]c2c1CCN(Cc1nccs1)C2)N1CCOCC1  14.04%
20. CNC(=O)CCNC(=O)c1cc(Br)c2c(c1)OCCO2  13.5%
21. CCn1c(CN(C)C)nnc1C1CCN(Cc2cccc(OC)c2)CC1  12.38%
22. Cc1cnc(CN(C)C2CCN(CCc3ccccn3)CC2)cn1  10.61%
23. CC(C(=O)N1CCN(CCOc2ccccc2)CC1)n1cc(Cl)cn1 (configuration not stated)  9.787%
24. COc1ccc(NC(=O)NCC(O)c2ccc(F)cc2F)c(OC)c1 (configuration not stated)  9.274%
25. CC(=O)c1ccc(S(=O)(=O)N2CCC(c3n[nH]c(C)n3)CC2)cc1  9.052%
26. CNC(=O)[C@@]12CCO[C@@H]1CCN(S(=O)(=O)c1ccc(C)cc1)C2  8.759%
27. CN(C)C(=O)c1cccnc1N1CCOC(c2ccc(Cl)cc2)C1 (configuration not stated)  7.498%
28. COc1cccc(CN2CCC(c3nccn3C(C)C)CC2)c1  7.494%
29. Cc1cc(C(=O)N2CCC3(CC2)C(=O)NCCN3CC(C)C)c(C)o1  4.806%
30. N#Cc1ccc(OC2CCN(C(=O)c3cncc(Br)c3)CC2)nc1  3.966%
31. Cc1nc(C2CCN(S(=O)(=O)c3ccc(Cl)cc3)CC2)n[nH]1  2.775%
32. CCN1CC[C@@]2(C(=O)N(C)C)CCN(S(=O)(=O)c3ccccc3)CC[C@@H]12.O=C(O)C(F)(F)F  1.516%
33. COc1ccccc1C(O)CNC(=O)Nc1ncccc1C (configuration not stated)  0.5949%
34. CCC(C)(CC(=O)OC)NC(=O)c1ccc2[nH]ccc2c1 (configuration not stated)  -0.3166%
35. Cc1ccc(N2CCN(CC3CC3)C3(CCN(C(C)C)CC3)C2=O)cn1.O=C(O)C(F)(F)F  -1.753%
36. CCN(C)S(=O)(=O)N1CCCC(c2nc(-c3ccccc3)c[nH]2)C1 (configuration not stated)  -1.843%
37. CCCn1[nH]cc/c1=N\C(=O)CN1CCCC1Cn1nc(C)nc1C (configuration not stated)  -1.859%
38. CCOc1ncccc1NC(=O)NCC(O)c1ccccc1OC (configuration not stated)  -2.656%
39. CC(=O)c1cccc(S(=O)(=O)N2CCC(c3noc(C)n3)CC2)c1  -3.648%
40. COc1ccccc1OC1CCN(Cc2cnc(N(C)C)nc2)CC1  -4.548%
41. Cc1ncc(CN(C)C2CCCN(CCc3ccccc3)C2)n1C (configuration not stated)  -4.655%
42. CN(C)C[C@H]1OC[C@@H]2CCN(S(=O)(=O)c3ccccc3)C[C@@H]21.O=C(O)C(F)(F)F  -5.753%
43. CCCS(=O)(=O)CCN1CCOC(c2ccsc2)C1 (configuration not stated)  -6.167%
44. O=C(CCn1cc(Cl)cn1)N1CCN(CCOc2ccccc2)CC1  -6.646%
45. O=C(c1cc2ccccc2o1)N1CCN(Cn2cc(Cl)cn2)CC1  -7.476%
46. Cc1ccc([C@@H]2CN(S(=O)(=O)c3ccccc3)C[C@H]2N(C)C)cc1  -8.566%
47. COC(=O)NCC(=O)N(C)Cc1csc(-c2cccs2)n1  -9.296%
48. CC(=O)c1cccc(NC(=O)CN2CCCCC2C)c1 (configuration not stated)  -9.973%
49. O=C(O)[C@@H]1CN(CCOCCO)C[C@H]1c1ccccc1  -10.46%
50. Cc1ccc(OC2(C(=O)O)CCN(C(=O)c3cc(C)oc3C)CC2)cn1  -11.44%
51. O=C(NCc1nnc2ccccn12)N1CCOC(c2ccsc2)C1 (configuration not stated)  -11.65%
52. CCN(C)C1CCCc2nc(C)sc21 (configuration not stated)  -11.76%
53. CSC1(CNC(=O)NCc2sccc2C)CCOCC1  -11.79%
54. Cn1nccc1C(=O)N1CCCN(CCCc2ccccc2)CC1  -12.37%
55. CCN1CCC2(CC1)C(=O)N(c1ccc(C)nc1)CCN2CC(C)C.O=C(O)C(F)(F)F  -13.38%
56. CC(=O)c1cccc(S(=O)(=O)N2CCC(c3n[nH]c(C)n3)CC2)c1  -14.04%
57. CC(=O)N1CCCN(CCCc2ccccc2)CC1  -14.81%
58. COc1ccccc1CN(C)C(=O)c1cc(CN2CCC(O)CC2)on1  -15.1%
59. Nc1nccnc1C(=O)N1CCN(CCOc2ccccc2)CC1  -15.87%
60. O=C(CN1CCc2cncnc2C1)N1CCc2sccc2C1  -26.01%
61. CCc1ccc(CN2CCC3(CC2)C(=O)N(C)CCN3CC2CC2)cc1.O=C(O)C(F)(F)F  -26.46%
62. COc1cccc(OCC2CCCN(C(=O)c3ncoc3C3CC3)C2)c1 (configuration not stated)  -37.79%

Source: ChEMBL document CHEMBL3988442, “University of Dundee, Small-Polar-MMV Screening Library” (2021)
